Inconclusive results are not listed. The source made the active and inactive calls. Calls come from the whole dose curve; as a rule, active = well fitted curve in the direction sought with a large enough effect; inconclusive = small, poorly fitted or top-dose-only effect, or another doubt; inactive = no such curve, though single readings can be large; an effect the other way counts as inactive or inconclusive.
Key:
[1] = biological target: Aldehyde dehydrogenase, mitochondrial (Homo sapiens) (UniProt P05091); assay: qHTS for Inhibitors of the Aldehyde Dehydrogenase Family (ALDH2) Primary screen (AID 2061308);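 note: plate controls were vehicle for no effect and reference inhibitor for full effect; nearly all actives have a fitted effect of over 55% in size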
[2] = biological target: Retinaldehyde dehydrogenase 3 (Homo sapiens) (UniProt P47895); assay: qHTS for Inhibitors of the Aldehyde Dehydrogenase Family (ALDH1A3) Validation screen (AID 2061312); note: % is set by controls: 0 for no effect and ±100 for the full control effect; nearly all actives have a fitted effect of over 45% in size
[3] = biological target: Retinaldehyde dehydrogenase 3 (Homo sapiens) (UniProt P47895); assay: qHTS for Inhibitors of the Aldehyde Dehydrogenase Family (ALDH1A3) Primary screen (AID 2061315);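 note: plate controls were DMSO vehicle for no effect and reference inhibitor for full effect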
[4] = biological target: Retinal dehydrogenase 2 (Homo sapiens) (UniProt O94788); assay: qHTS for Inhibitors of the Aldehyde Dehydrogenase Family (ALDH1A2) Confirmation screens (AID 2061314); note: % is set by controls: 0 for no effect and ±100 for the full control effect; nearly all actives have a fitted effect of over 65% in size
[5] = biological target: Aldehyde dehydrogenase 1A1 (Homo sapiens) (UniProt P00352); assay: qHTS for Inhibitors of the Aldehyde Dehydrogenase Family (ALDH1A1) Confirmatory screens (AID 2061316); note: potency is the fitted concentration of half-maximal effect; nearly all actives have a fitted effect of over 65% in size
[6] = BET inhibitor-based combinations targeting novel dependencies in MECOM-rearranged (r) AML: SET-2 cell line (AID 2202231); conditions: SET-2 AML cells viability, CellTiter-Glo luminescence, 48 h; viability: hits give low values, concentration not given here; note: nearly all actives have a fitted effect of over 35% in size; note: potency is the fitted concentration of half-maximal effect;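 for viability: plate controls were DMSO treated cells for no effect and wells without cells for full effect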
Outline: (§1)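 Here, 11-point titrations of each agent were applied to 500 seeded cells and incubated 48 hr; CellTiter-Glo signal, scaled against DMSO and empty wells, was integrated as AUC, then Z-scored within the individual line.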

[7] = BET inhibitor-based combinations targeting novel dependencies in MECOM-rearranged (r) AML: OCI-AML3 cell line (AID 2202232); conditions: Potency: OCI-AML3 viability; note: nearly all actives have a fitted effect of over 35% in size; note: potency is the fitted concentration of half-maximal effect
Outline: as §1

[8] = BET inhibitor-based combinations targeting novel dependencies in MECOM-rearranged (r) AML: MV-4-11 cell line (AID 2202233); note: nearly all actives have a fitted effect of over 45% in size; note: potency is the fitted concentration of half-maximal effect
Outline: (§2)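 Normalized to DMSO and empty-well controls, the luminescence data from CellTiter-Glo after 48 hr drug exposure were fitted across 11 concentrations. Reported metrics are area under the dose-response curve and its Z-transformed form.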

[9] = BET inhibitor-based combinations targeting novel dependencies in MECOM-rearranged (r) AML: HNT-34 cell line (AID 2202234); note: nearly all actives have a fitted effect of over 35% in size; note: potency is the fitted concentration of half-maximal effect
Outline: as §2

[10] = BET inhibitor-based combinations targeting novel dependencies in MECOM-rearranged (r) AML: AML-191 cell line (AID 2202236; note: nearly all actives have a fitted effect of over 35% in size; note: potency is the fitted concentration of half-maximal effect)
Outline: as §1

[11] = BET inhibitor-based combinations targeting novel dependencies in MECOM-rearranged (r) AML: AML-194 cell line (AID 2202237; note: nearly all actives have a fitted effect of over 40% in size; note: potency is the fitted concentration of half-maximal effect)
Outline: as §1

[12] = BET inhibitor-based combinations targeting novel dependencies in MECOM-rearranged (r) AML: UCSD-AML1 cell line (AID 2202235);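 note: series mostly up to about 46 µM; plate controls were DMSO vehicle wells for no effect and blank wells for full effect; nearly all actives have a fitted effect of over 40% in size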
Outline: as §2

CC[N+]1(C/C2=C/CCCCCC2)CCC(NC(=O)C2c3cc(Cl)ccc3Oc3ccc(Cl)cc32)CC1 (stereo unspecified)
inactive: Potency [1] | Potency [2] | Potency [3]

Cc1ccc(CNc2ncnc3ccc(-c4ccc(CO)o4)cc23)o1
inactive: Potency [1] | Potency [4] | Potency [3]
active: Potency [5] 4 µM

CCN(CC)CCNC(=O)c1ccc2nc(-c3ccccc3)c(-c3ccc(CN4CCC(n5c(=O)[nH]c6ccccc65)CC4)cc3)nc2c1
inactive: Potency [1] | Potency [2] | Potency [3]
active: Potency [6] 8.33 µM | Potency [7] 8.33 µM | Potency [8] 6.61 µM | Potency [9] 8.33 µM | Potency [10] 9.34 µM | Potency [11] 7.42 µM

CC1OC(OC2C(OC3C(O[C@H]4CC[C@@]5(C)C(CC[C@]6(C)C5C(=O)C=C5C7CC(C)(C)CC(O)[C@]7(C)CC[C@]56C)C4(C)C)OC(C(=O)O)C(O)C3O)OCC(O)C2O)C(O)C(O)C1O (stereo partly specified)
inactive: Potency [1] | Potency [3]

CC(C)S(=O)(=O)Nc1ccc(F)c(C(=O)c2c[nH]c3ncc(-c4cccnc4)cc23)c1F
inactive: Potency [1] | Potency [2] | Potency [3]

CS(=O)(=O)c1ccc(-c2nnc(/C=C/c3nnc(-c4ccc(C#N)cc4)o3)n2-c2ccccc2Cl)nc1
active: Potency [8] 10.5 µM
inactive: Potency [1] | Potency [2] | Potency [3] | viability [6] 111% | Potency [9] | Potency [12]

Cc1noc(C)c1-c1cc(O)cc(C(O)c2ccccc2)c1 (stereo unspecified)
inactive: Potency [1] | Potency [2] | Potency [3]

C[C@H](NC(=O)Cc1cc(F)cc(F)c1)C(=O)N[C@@H]1C(=O)N(C)c2ccccc2-c2ccccc21
inactive: Potency [1] | Potency [2] | Potency [3] | viability [6] 121% | Potency [8] | Potency [9] | Potency [12] | Potency [10]

Clc1cccc(-n2nnnc2NCc2ccccc2Oc2ccccn2)c1Cl
inactive: Potency [1] | Potency [2] | Potency [3] | viability [6] 103% | Potency [7] | Potency [8] | Potency [9] | Potency [10] | Potency [11]

O=C(Nc1ccc(S(=O)(=O)Nc2nccs2)cc1)C(c1ccccc1)c1ccccc1
inactive: Potency [1] | Potency [2] | Potency [3]

— PubChem BioAssay (NCATS)
